Screening data as filed in PubChem BioAssay.
This is a sample that favours compounds with a hit; in the whole collection about 2.3% have one here.
Giardia killer – kills Giardia lamblia; Giardia lamblia trophozoite viability; activity change, % at 7.66 µM, hits read low; actives 0.15% (n = 340,000); AID 540267; in the data active = activity change below about -80%; inconclusive = between about -30% and that limit;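 also: parasites exposed to compound for two days anaerobically before the ATP read; % is scaled to controls: 0 for no effect and ±100 for the full control effect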
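ATP-content bioluminescence gauges trophozoite survival. Cells (100/well) receive compound and incubate anaerobically for 48 hrs at 37 deg C; detection reagent follows for 15-30 min at room temperature.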
ELG1 repair inh – blocks ELG1-dependent DNA repair in HEK293T cells | HEK293T ELG1-luciferase reporter, luminescence, 16 h; DNA damage induced by 5-fluorouridine | Potency, µM (top dose mostly 46.1 µM), for inactives: at the highest dose activity change, negative = inhibition, usual class: inhibitors | actives 2.3% (n = 330,000) | AID 504467; also: potency is read from the fitted curve at half-maximal effect; % is scaled to controls: 0 for no effect and ±100 for the full control effect; nearly all actives have a fitted effect of over 55% in size
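Overnight (16 hr) co-exposure of 2,000 cells/well to 5-fluorouridine and compound at 37 °C preceded detection. Luciferase was quantified via ONE-Glo luminescence; loss of signal denotes inhibition.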
TRPV1 potentiator – potentiators of human vanilloid receptor 1 (TRPV1) | Q8NER1 | actives 0.02% (n = 320,000) | potentiation, % at 8.33 µM | TRPV1-expressing cells, Fluo-8 calcium influx, capsaicin EC20 potentiation | AID 540277; in the data active = potentiation above about 80%; inconclusive = between about 30% and that limit; also: 0% is about no effect
Target sequence (Q8NER1 whole entry, looked up): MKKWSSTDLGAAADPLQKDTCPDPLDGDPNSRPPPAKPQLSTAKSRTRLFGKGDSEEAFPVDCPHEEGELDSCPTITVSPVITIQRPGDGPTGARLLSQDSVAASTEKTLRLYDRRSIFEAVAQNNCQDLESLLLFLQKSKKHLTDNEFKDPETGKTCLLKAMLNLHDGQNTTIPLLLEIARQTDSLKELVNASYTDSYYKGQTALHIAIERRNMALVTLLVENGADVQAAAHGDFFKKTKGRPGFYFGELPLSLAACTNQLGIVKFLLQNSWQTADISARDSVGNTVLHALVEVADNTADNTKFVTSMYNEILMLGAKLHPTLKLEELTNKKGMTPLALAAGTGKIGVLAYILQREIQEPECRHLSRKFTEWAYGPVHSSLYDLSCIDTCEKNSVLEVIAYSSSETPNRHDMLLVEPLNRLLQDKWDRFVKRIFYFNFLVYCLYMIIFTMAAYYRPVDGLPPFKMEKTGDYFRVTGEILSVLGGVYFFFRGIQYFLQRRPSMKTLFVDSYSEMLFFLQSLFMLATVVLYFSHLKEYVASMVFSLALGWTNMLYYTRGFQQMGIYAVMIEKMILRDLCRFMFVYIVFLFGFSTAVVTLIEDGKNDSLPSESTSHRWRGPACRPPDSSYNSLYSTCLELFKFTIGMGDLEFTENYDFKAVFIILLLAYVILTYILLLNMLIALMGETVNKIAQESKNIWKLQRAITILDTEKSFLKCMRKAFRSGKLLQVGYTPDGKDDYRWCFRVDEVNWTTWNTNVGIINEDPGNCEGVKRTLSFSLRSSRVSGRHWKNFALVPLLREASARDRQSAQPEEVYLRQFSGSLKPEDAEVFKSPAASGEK
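TRPV1-expressing cells were cultured overnight at 35.5C and loaded with Fluo-8 calcium dye for 40 to 90 min at room temperature. After a 10 s baseline, compound was added and calcium influx was read kinetically for 3 min (ex 480/em 520 nm).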
TRPV1 agonist – human TRPV1 agonism. TRPV1-expressing cells, Fluo-8 calcium influx, agonist mode. activation, % at 8.33 µM. actives 0.19% (n = 320,000). Q8NER1; in the data active = activation above about 80%; inconclusive = between about 30% and that limit; also: 0% is about no effect
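Fluo-8 calcium influx in TRPV1-expressing cells, kinetic read (ex 480/em 520 nm). Compound added and read 3 min for agonist activity, followed by capsaicin at EC20 final and 2 min further read for enhancement.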
FUS suppressor – rescues growth of FUS-expressing yeast | actives 0.24% (n = 390,000) | Potency, µM (titrated, usually from 76.6 µM), usual class: activators | S. cerevisiae FUS-expressing, growth rescue, OD600, 24 h;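 also: potency is read from the fitted curve at half-maximal effect; plate controls were DMSO vehicle for no effect and reference control for full effect; nearly all actives have a fitted effect of over 55% in size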
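Toxicity suppression screen in FUS-yeast. Cells induced with 2% galactose, starting OD 0.005, treated 24hr at 30C with compounds at multiple final concentrations; growth by OD600.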
* marks the source's active call; other numbers are inactive results; i = inactive; ? = inconclusive; . = not tested or not shown. Unless noted, calls follow the shape of the dose curve; as a rule, active = well fitted curve in the direction sought with a large enough effect; inconclusive = small, poorly fitted or top-dose-only effect, or another doubt; inactive = no such curve, though single readings can be large; an effect the other way counts as inactive or inconclusive.

SMILES	Giardia killer	ELG1 repair inh	TRPV1 potentiator	TRPV1 agonist	FUS suppressor
Cc1nc(N2CCN(Cc3ccc(Cl)cc3)CC2)c2oc3ccccc3c2n1	6.2	18.3µM*	0.5	25.2	i
Cc1ccc(-c2nc(-c3cccs3)c(-c3cccs3)[nH]2)cc1	.	.	.	.	i
Cc1ccc2c(c1)nnn2C1CCN(CC(=O)Nc2ccccc2N2CCOCC2)CC1	32.3	?	5.6	4.4	i
Cc1c(Cl)ccc2sc(NC(=O)c3ccco3)nc12	-1.6	?	10.6	89.5*	i
CN(C)/C=C/c1c([N+](=O)[O-])c2ccc(O)cc2n1-c1ccccc1	4.1	7.3µM*	.	.	i
Cc1cc2nc(-c3ccc(NC(=O)c4ccccc4F)cc3)oc2cc1C	.	.	.	.	i
CCOC(=O)N1CCN(C(=O)c2ccc3c(=O)n(Cc4ccc(OC)cc4)c(=S)[nH]c3c2)CC1	1.0	13µM*	15.8	-0.3	?
CNc1cnc(-c2cccc(C(=O)N3CCOCC3)c2)cn1	.	.	.	.	i
Cc1ccc(C2=NCCn3c2c2ccc(C(F)(F)F)cc2[n+]3[O-])cc1	-84.1*	?	0.8	20.6	i
COc1cc(OC)cc(-c2nc3nc(C)c(CCC(=O)Nc4ccc(F)cc4F)c(C)n3n2)c1	.	.	.	.	i
O=C(Nc1ccc2nc(SCC(=O)N3CCCC3)sc2c1)c1ccccc1	.	.	.	.	i
CCOC(=O)C1CCCN(C(=O)c2cc3c(-c4cccc(OC)c4)nn(C)c3s2)C1 (stereo not drawn)	-12.8	11.6µM*	-12.5	22.3	i
CCN(CC)C(=O)c1ccc(-c2nnc(Nc3cccc(O)c3)c3ccccc23)cc1	-18.4	?	-12.3	-3.9	i
CCc1ccc(-c2cc(C(=O)Nn3cnnc3)c3ccccc3n2)cc1	-100.1*	?	7.4	-0.4	?
CCOCCc1nn2c(=O)cc(COC(=O)c3ccc4c(c3)OCO4)nc2s1	.	.	.	.	i
Cc1cccc(C(=O)NC(C(=O)Nc2nc(-c3ccccn3)cs2)C(C)C)c1 (stereo not drawn)	2.7	2.91µM*	?	-2.9	i
COC(=O)c1c(NC(=O)CN2CCN(Cc3ccc4c(c3)OCO4)CC2)sc(C)c1C	-5.2	8.2µM*	-13.4	4.2	i
CC(C)(CNC(=O)/C=C/c1ccc(F)cc1)CNC(=O)/C=C/c1ccc(F)cc1	5.4	23.1µM*	-2.2	3.1	i
CCCn1c(-c2ccc(S(=O)(=O)N3CCOCC3)cc2)csc1=Nc1ccc(OCC)cc1	.	.	.	.	i
COc1ccc(-c2cc(C(=O)Nc3ccc(O)cc3)c3ccccc3n2)cc1OC	-11.4	?	-14.0	23.0	i
Cc1cccc(-n2c(O)c(C=Nc3cc(O)ccc3C)c3ccccc3c2=O)n1	8.4	-16.0%	-4.2	1.6	i
CC(=O)Nc1ccc(NC(=O)Cc2sc(-c3cccnc3)nc2-c2ccc(C)cc2)cc1	25.8	?	-2.0	4.6	28.2µM*
CCCCn1c(=O)[nH]c(=O)c2c1nc(-c1ccsc1)n2Cc1ccccc1	2.4	18.4µM*	-6.7	19.4	i
Cc1ccc2nc(NC(=O)CSc3nccn3Cc3ccc(Cl)cc3)sc2c1	.	.	.	.	i
COc1ccc(Cl)cc1NC(=O)CN1CCC(n2nnc3cc(C)ccc32)CC1	-9.9	20.6µM*	-2.2	19.8	i
SMILES	Giardia killer	ELG1 repair inh	TRPV1 potentiator	TRPV1 agonist	FUS suppressor
COC(=O)c1sc(N)c(C(=O)OC)c1COC(=O)[C@@H](NS(=O)(=O)c1cccc(Cl)c1)C(C)C	-15.7	14.6µM*	-12.7	?	i
CCCCCc1ccc(OCCCC[n+]2ccccc2)c(CCCCC)c1	-5.0	13µM*	-11.5	11.5	i
O=C(COc1ccccc1)NCC(c1cccs1)S(=O)(=O)c1ccc(Cl)cc1 (stereo not drawn)	.	.	.	.	i
O=S(=O)(c1cc(-c2nnc(-c3ccc(Br)cc3)o2)ccc1Br)N1CCCCCC1	-0.8	20.6µM*	5.3	1.5	i
Cc1cc[n+](-c2ccccc2)c2ccccc12	0.0	10.3µM*	19.5	0.8	i
O=c1c(N2CCN(c3cccc(Cl)c3)CC2)csc2ccc(Cl)cc12	.	.	.	.	i
CCOC(=O)c1sc2nc(CC(=O)OC)nc(NCCN(CC)CC)c2c1C	21.2	-0.1%	-6.4	3.2	.
O=C(NN1C(=O)c2ccccc2NC1c1ccc([N+](=O)[O-])o1)c1ccccc1 (stereo not drawn)	-84.8*	14.3%	1.4	3.6	i
COc1ccc(-n2nc([N+](=O)[O-])c(=NCc3ccc4c(c3)OCO4)n2O)cc1	-92.4*	?	14.8	-3.6	.
Cc1cc(/C=C2\Cc3ccccc3C2=O)c(C)n1-c1ccccc1	?	?	-1.1	86.0*	i
CN(CC(=O)Nc1ccc(F)cc1)C(=O)C1CCN(S(=O)(=O)c2ccc3c(c2)OCCO3)CC1	15.0	-14.2%	-0.7	-1.0	i
CCc1ccc(NC(=O)c2ccc(F)c(S(=O)(=O)N3CCN(c4cc(C)ccc4C)CC3)c2)cc1	.	.	.	.	i
CC(C)(C)OC(=O)N1CCC(N[C@@H](Cc2c[nH]c3ccccc23)C(=O)NCC(c2ccccc2)c2ccccc2)(C(=O)NC2CCCCC2)CC1	.	.	.	.	10µM*
FC(F)Oc1ccc(-n2cc(-c3ccccc3)[n+]3c2CCCCC3)cc1	15.5	16.4µM*	9.3	-0.4	i
Cc1cccc(C(=O)N[C@H](C(=O)Nc2ncc(C)s2)C(C)C)c1	6.7	?	-7.1	14.8	i
COc1ccc(CN2CC(=O)N(c3ccc(C)c(C)c3)C2=S)cc1OC	-8.4	16.4µM*	-5.9	16.3	?
CS(=O)(=O)c1ccc2nc(NC(=O)c3ccco3)sc2c1	-15.1	?	-6.2	0.8	i
O=C(Nc1cccc(-c2csc(Nc3cccc(C(F)(F)F)c3)n2)c1)c1cc([N+](=O)[O-])cc(C(F)(F)F)c1	-3.6	2.59µM*	-24.1	0.9	i
CCOc1ccc(/C=C/c2nc(C#N)c(Nc3ccc(OC)cc3)o2)cc1	.	.	.	.	i
CCOC(=O)N1CCN(C(=O)c2ccc(Cn3c(=S)[nH]c4cc(OCC)c(OCC)cc4c3=O)cc2)CC1	6.4	?	-0.2	1.6	i
O=S(=O)(Nc1cc(Sc2ncn[nH]2)c(O)c2ccccc12)c1ccccc1	-17.4	23.1µM*	11.0	2.2	i
O=C(Nc1ccc(F)cc1)c1cc2cc3ccc(Cl)cc3nc2o1	.	.	.	.	i
O=C(CSc1ccc(Cl)cc1)Nc1ccccc1N1CCN(C(=O)c2ccc(Cl)cc2)CC1	1.9	23.1µM*	27.1	3.6	i
CC(C)C(NC(=O)c1ccccc1NC(=O)C(C)(C)C)C(=O)N1CCOCC1 (stereo not drawn)	-8.3	0.0%	.	.	i
Cc1ccc(NC2CCCN(C(=O)CCC(=O)c3ccccc3)C2)cc1C (stereo not drawn)	-18.4	6.3%	3.6	92.5*	?
